We go through 6 compounds from PubChem BioAssay.

Inconclusive results are not listed. For some of these results: Measured potencies and affinities stand elsewhere. Active and inactive are the calls of the source. Unless noted, no rule for the calls is given here.

Test [1] can be described thus: viability loss in pontine glioma line – cell-based, SU-DIPG-XVII, MIPE5.0, CellTiter-Glo, qHTS, dose response (AID 1347060; cut-off not given, nearly all actives have AC50 up to about 26 µM;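 also: cells exposed to compound for 48 hours before viability readout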). The conditions noted are these: CellTiter-Glo ATP luminescence.
The nature of test [2]: viability loss in pontine glioma line – cell-based, JHH-DIPG-1, MIPE4.0, CellTiter-Glo, qHTS, dose response (AID 1347062; cut-off not given, nearly all actives have AC50 up to about 27 µM;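 as to AC50: cells exposed to compound for two days before readout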). The conditions noted are these: JHH-DIPG-1 viability, CellTiter-Glo ATP luminescence.
Test [3] in a line: JHH-DIPG-1 glioma cell viability, MIPE5.0 library, CellTiter-Glo luminescence, qHTS (AID 1347067; cut-off not given, nearly all actives have AC50 up to about 26 µM;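 also: cells exposed to compound for 48 hours before readout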). The following applies: JHH-DIPG-1 glioma viability, CellTiter-Glo ATP luminescence.
Test [4] deals with 6-phosphogluconate dehydrogenase, decarboxylating (Homo sapiens) (UniProt P52209). As to the kind of experiment: inhibition of human phosphogluconate dehydrogenase – biochemical, recombinant enzyme, NADPH absorbance, primary screen (AID 1159550;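 active = at least 20% inhibition of 6-phosphogluconate dehydrogenase activity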). The conditions noted are these: recombinant 6PGD, NADPH absorbance 341 nm; at 10 µM; stronger effect = higher value.
Sequence of 6-phosphogluconate dehydrogenase, decarboxylating (Homo sapiens) (P52209 whole entry, looked up): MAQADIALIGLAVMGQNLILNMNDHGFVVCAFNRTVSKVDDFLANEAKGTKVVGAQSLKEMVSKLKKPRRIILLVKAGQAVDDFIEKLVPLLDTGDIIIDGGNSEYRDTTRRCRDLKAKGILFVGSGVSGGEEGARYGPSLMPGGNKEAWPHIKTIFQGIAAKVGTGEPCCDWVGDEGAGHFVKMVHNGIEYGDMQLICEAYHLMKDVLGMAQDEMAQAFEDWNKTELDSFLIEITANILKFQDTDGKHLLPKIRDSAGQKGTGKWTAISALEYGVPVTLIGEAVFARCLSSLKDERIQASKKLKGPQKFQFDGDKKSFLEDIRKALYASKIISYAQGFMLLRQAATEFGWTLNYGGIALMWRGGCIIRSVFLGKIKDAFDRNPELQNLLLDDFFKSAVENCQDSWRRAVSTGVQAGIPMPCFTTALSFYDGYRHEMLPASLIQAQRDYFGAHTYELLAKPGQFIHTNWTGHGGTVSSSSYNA
Test [5] in a line: EMT-state selective cytotoxicity in co-culture – imaging, PC-3E GFP, TEM4-18 mCherry, primary screen (AID 1345086;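 active = compounds killing one labelled cell type while sparing the other, by normalised counts and ratio limits, not self-fluorescent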;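 as to all read-outs here: cells exposed to compound for 72 h before imaging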;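 as to red/green cell ratio (normalised): normalised mesenchymal count divided by normalised epithelial count so high means epithelial killing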). The conditions noted are these: PC-3E GFP / TEM4-18 mCherry co-culture, imaging cell counts, at 1 µM; for red/green cell ratio (normalised): actives lie on both sides.
In test [6] the test system is Aerobactin synthetase IucA (Klebsiella pneumoniae hvKP1). As to the kind of experiment: IucA enzyme inhibition, primary screen, biochemical, Spectrum library (AID 1346200).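 Also: 100% = wells without compound and 0% = wells lacking enzyme.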 The conditions noted are these: malachite green pyrophosphate, A620, at 8 µM, stronger effect = lower value.
In test [7] the target is Mitogen-activated protein kinase 7 (Homo sapiens) (UniProt Q13164). Briefly: Gal4-ERK5 driven luciferase induction – cell-based, HTS, primary screen (AID 1508626;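 active = luciferase signal above three times the same-plate solvent-only control wells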;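 also: luciferase driven by Gal4-ERK5 fusion binding five Gal4 sites before minimal TATA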). The following applies: HeLa Gal4-ERK5 transactivation, 18 h, at 5 µM, stronger effect = higher value.
Sequence of Mitogen-activated protein kinase 7 (Homo sapiens) (Q13164 whole entry, looked up, the tested form may be a part): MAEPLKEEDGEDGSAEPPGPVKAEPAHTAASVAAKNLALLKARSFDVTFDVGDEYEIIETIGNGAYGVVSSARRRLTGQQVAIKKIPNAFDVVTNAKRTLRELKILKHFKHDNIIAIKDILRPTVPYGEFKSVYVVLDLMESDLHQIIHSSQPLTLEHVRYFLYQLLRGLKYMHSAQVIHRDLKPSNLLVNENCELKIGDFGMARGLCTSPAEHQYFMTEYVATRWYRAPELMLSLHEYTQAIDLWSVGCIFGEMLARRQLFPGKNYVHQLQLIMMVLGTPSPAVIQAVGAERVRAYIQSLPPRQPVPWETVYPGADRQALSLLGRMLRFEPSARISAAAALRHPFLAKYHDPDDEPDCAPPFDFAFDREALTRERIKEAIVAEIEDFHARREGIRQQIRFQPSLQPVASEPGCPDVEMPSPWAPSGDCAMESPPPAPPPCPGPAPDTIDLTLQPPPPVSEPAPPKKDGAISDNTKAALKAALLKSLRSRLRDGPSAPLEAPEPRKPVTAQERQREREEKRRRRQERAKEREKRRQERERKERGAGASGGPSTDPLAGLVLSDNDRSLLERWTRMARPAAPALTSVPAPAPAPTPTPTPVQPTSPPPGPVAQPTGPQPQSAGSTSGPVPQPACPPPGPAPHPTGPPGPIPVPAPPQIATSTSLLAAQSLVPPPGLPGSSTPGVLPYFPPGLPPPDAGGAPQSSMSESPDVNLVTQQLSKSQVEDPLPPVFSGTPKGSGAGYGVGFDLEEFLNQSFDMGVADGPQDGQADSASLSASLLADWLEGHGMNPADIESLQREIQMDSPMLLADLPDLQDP
A short description of test [8]: blockers of polyQ-driven CASP3 activation – cell-based (AID 1583). The conditions noted are these: polyglutamine-induced caspase-3 activation, cell assay; stronger effect = higher value;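 tested at 10 µM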.
The nature of test [9]: yeast 75Q aggregation reduction – 75Q-TubU reporter (AID 1593). The conditions noted are these: Yeast 75Q polyglutamine aggregation reporter.
Test [10] is described as follows: selective SMN2 exon splicing luciferase activators – cell-based, SMN2/SMN1 luciferase reporters (AID 1598). The following applies: SMN2 vs SMN1 luciferase splicing reporter cells, at 10 µM; SMN1 luciferase ratio: measured here: SMN1 luciferase reporter average; SMN2 luciferase ratio: measured here: SMN2 luciferase reporter average, stronger effect = higher value; SMN2/SMN1 luciferase ratio: stronger effect = higher value.

Test [11] in a line: restoration of touch response, mutant HTT neurons – whole organism, C. elegans mechanosensory neurons, N-terminal huntingtin (AID 1599). The conditions noted are these: C. elegans polyQ-huntingtin mechanosensory neurons, stronger effect = higher value.
Test [12] in a line: blockers of cytochrome c efflux from mitochondria – biochemical, purified mitochondria (AID 1603).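 Also: mouse liver mitochondria challenged with calcium chloride; signal normalized to the plate average as 100%.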 The conditions noted are these: stronger effect = lower value.
A short description of test [13]: polyglutamine aggregate formation blockers (AID 1604). The following applies: polyglutamine-induced protein aggregation inhibition assay; stronger effect = higher value; tested at 2.5 µM.
Test [14] in a line: rescue of PC12 cells from polyQ htt toxicity – LDH release (AID 1610). The following applies: PC12 mutant huntingtin toxicity, final LDH at 4 uM, stronger effect = lower value.
A short description of test [15]: glutamate transport activators, MN-1 cells, MN-1 cell line (AID 1612).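 Also: tested at 1 µM final; 0% = mean of DMSO vehicle wells on each plate; positive means more glutamate uptake than control and negative means less.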 The conditions noted are these: MN-1 motor neuron cells, stronger effect = higher value.
A short description of test [16]: 75Q-TubH aggregate inhibition, S. cerevisiae, yeast (AID 1616). The following applies: S. cerevisiae 75Q-TubH polyglutamine aggregation suppression; stronger effect = higher value.
Where [17] appears, read: measured here: epithelial PC-3E GFP cell survival.
Setting [18] is: measured here: mesenchymal TEM4-18 mCherry cell survival.

For `CC1=C(O)C(=O)C=C2C1=CC=C1[C@@]2(C)CC[C@@]2(C)[C@@H]3C[C@](C)(C(=O)O)CC[C@]3(C)CC[C@]12C`, the half-maximal activity concentration (AC50) was 2090 nM (active) in test [1], 2640 nM (active) in test [2] and 934 nM (active) in [3].
`COc1cc(OC)c(OC)cc1C=O`: the outcome in test [2] was inactive.
Turning to `COC1=C[C@@H]2[C@@H]3Cc4ccc(OC)c(O)c4[C@]2(CCN3C)CC1=O`, in [3], the compound was called inactive.
For `COc1cc2c(cc1OC)[C@@H]1C(=O)c3ccc(OC)c(CC=C(C)C)c3O[C@@H]1CO2`, the inhibition in test [4] was 18.8% (inactive). Further, the red/green cell ratio (normalised) in test [5] is 0.91 (inactive). Besides, the figures for the normalised cell number in test [5] (setting [17]) and in test [5] (setting [18]) were 0.87 and 0.8, respectively. Moreover, in [6], the activity remaining was 109% (inactive). Further, the luciferase signal in [7] was 68 AU (inactive).
Regarding `CC(=O)Oc1c2c(c(CC=C(C)C)c3c1C(=O)C1=C[C@@H]4CC5C(C)(C)OC(C/C=C(\C)C(=O)O)(C4=O)[C@@]15O3)OC(C)(CCC=C(C)C)C=C2` (some centres undefined), the inhibition in test [4] is 23.4% (active). The red/green cell ratio (normalised) in [5] (counts scaled to control wells, 1 = unselective) is 0.83 (inactive). Further, the results for the normalised cell number in [5] (setting [17]) and in test [5] (setting [18]) were 1.18 and 0.98, respectively. Further, in [6], the activity remaining is 120% (inactive). In addition, the luciferase signal in [7] is 140 AU (inactive).
For `O=C1C=C2C(=CCOC2O)O1` (centres undefined), the inhibition was 71.1% in [8] and 4.22% (inactive) in [4]. Moreover, the score in test [9] was found to be 1.15. In [10], the SMN1 luciferase ratio was found to be 0.26. For the same compound, the SMN2/SMN1 luciferase ratio in test [10] is 2.76 (active). In addition, the SMN2 luciferase ratio in [10] was determined as 0.46. Besides, in test [11], the rescue above control is -6.1. Moreover, the cytochrome c release ratio in test [12] was 0.78. This compound displayed an inhibition of aggregation in test [13] of 0%. This compound also gave a normalised LDH release in test [14] of 0.848. For the same compound, the glutamate uptake change in test [15] was -4.18%. This compound returned an aggregation suppression score in test [16] of 0.84. Moreover, the red/green cell ratio (normalised) in test [5] is 0.44 (inactive). In addition, the values for the normalised cell number in [5] (setting [17]) and in [5] (setting [18]) were 0.14 and 0.06, respectively. The activity remaining in test [6] is 124% (inactive). Moreover, the luciferase signal in test [7] is 3170 AU (active).
